The text below walks through data of PubChem BioAssay (Tox21).

Active and inactive are the calls of the source. Calls follow the shape of the dose curve; as a rule, active = well fitted curve in the direction sought with a large enough effect in the repeat runs; inconclusive = weak or mixed curves; inactive = flat fitted curve, though single readings scatter.
% is scaled to controls: 0 for no effect and ±100 for the full control effect.

This assay is described as follows: qHTS assay to test for compound auto fluorescence at 460 nm (blue) in HepG2 cell free culture (AID 720685). Conditions: Cell-free culture medium, blue autofluorescence 405/460 nm; series mostly up to 91.3 µM; fluorescence, % of fluorescent control: at the top concentration. The text has this:
U.S. Tox21 Program National Center for Advancing Translational Sciences [NCATS] NIH Chemical Genomics Center [NCGC] U.S. Environmental Protection Agency [EPA] National Institutes of Environmental Health Sciences [NIEHS] National Toxicology Program [NTP] U.S. Food and Drug Administration [FDA] Tox21 Assay Overview: Compound auto fluorescence often interferes with screening of the compound library against various biological targets and signaling pathways. Some of these compounds may have fluorophoric properties. Such properties may interfere with the assay outputs resulting in false positives and/or negatives. To decrease such complications and ensure the compound activities are relevant in terms of biological response, the Tox21 10K compound library was screened for auto fluorescence. From the fluorophores used as reporter signals in our screening assays, the auto fluorescence equivalencies of compounds against three fluorophores have been evaluated: Triamterene, Fluorescein and Rose Bengal sodium for blue, green and red fluorescence, respectively. The fluorescence intensities were measured using Excitation/Emission wavelengths at 405/460nm, 485/535nm and 540/590nm for blue, green and red labels, respectively. This assay includes the blue fluorescence data.
Tox21 Assay Protocol Summary: 5 uL of culture medium (MEM containing 10% FBS) per well was dispensed into black wall/clear bottom 1536-well plates using a Multidrop Combi Dispenser (ThermoFisher Scientific, Waltham, MA). After 23 nL compound or DMSO vehicle was transferred into assay plate by a pintool work station (Kalypsys, San Diego, CA), fluorescence intensities in the assay plates were measured by an Envision (PerkinElmer, Shelton, CT) plate reader using three labels for measuring blue, green and red fluorescence at […] 460, 535 and 590nm respectively.
On the technique in general: qHTS replaces the single test concentration by a dilution series.
For the compound `COc1ccccc1OCC(O)CO` (stereo not given), the compound was called inactive. Same read-out and setting: the same measure for `CC(=O)c1ccc(O)cc1`: “inactive”; for `CC(=O)OC1CC(C)OC(C)O1` (stereo not given): “inactive”. Consider `CC(CCl)OP(=O)(OC(C)CCl)OC(C)CCl` (stereo not given), for which the compound was called inactive. Consider `CC(C)(Oc1ccc(CCNC(=O)c2ccc(Cl)cc2)cc1)C(=O)O`, for which the compound was classed as inactive. As to `CCCCCCCCCCO`, the call was inactive. Turning to `COc1ccc(OC)cc1`, the call was inactive. Take `CCCCCCCCCCCC(=O)OC`: the call was inactive. With `N#Cc1ccccc1`, the compound was classed as inactive. For the compound `C=C(C)CNCC`, the result was inactive. In the case of `O=C(OCC1CCC2OC2C1)C1CCC2OC2C1` (stereo not given), the result was inactive.

As to `O=C1CCCC1`, the compound was called inactive.

In the case of `COC(=O)CCCC(=O)OC`, the call was inactive. Turning to `C=CC(C)CCCC(C)(C)O` (stereo not given), the compound was called inactive. Still for that read-out and setting: with `C=CCc1ccc(OC)c(OC)c1` the entry was “inactive”. Consider `CCNc1ccccc1`, for which the compound was classed as inactive. Take `CC(C)(C)c1cc(Cc2cc(C(C)(C)C)c(O)c(C(C)(C)C)c2)cc(C(C)(C)C)c1O`: the call was inactive. With `C[C@]12CCC(=O)C=C1CC[C@@H]1[C@@H]2[C@@H](O)C[C@@]2(C)[C@H]1CC[C@]2(O)C(=O)CO`, the call was inactive. On to `CCOC(=O)c1ccc(N)cc1`, for which the call was inactive. `CN1C(=O)CC[C@H]1c1cccnc1`: the compound was called inactive.

Regarding `CCCCOC(=O)c1ccc(N)cc1`, the outcome was inactive. `NCCCCCCN`: the compound was called inactive. Same read-out and setting: with `C[Si]1(C)O[Si](C)(C)O[Si](C)(C)O[Si](C)(C)O1` the entry was “inactive”; with `CCOC(=O)n1ccn(C)c1=S`, “inactive”; with `CCCOC(=O)c1ccccc1`, “inactive”. With `CC(=O)OCc1ccco1`, the call was inactive.

In the case of `Brc1ccc(Br)c(Br)c1`, the outcome was inactive. For the compound `O=C1c2ccccc2CCc2ccccc21`, the “fluorescence, % of fluorescent control” value was 0.0154% [at 95.7 µM] (inactive).

In the case of `COc1ccc([N+](=O)[O-])cc1N`, the outcome was inactive. As for `CCO[Si](CCCN)(OCC)OCC`, the result was inactive. The same measure, in the same setting: the same measure for `O=C(O)c1cc2ccccc2cc1O`: “inactive”. On to `CN(C)CCOC(=O)COc1ccc(Cl)cc1`, for which the compound was called inactive. Turning to `O=c1[nH]cnc2[nH]ncc12`, the compound was classed as inactive. With `CCc1ccccc1CC`, the compound was called inactive. Same read-out and setting: the same measure for `CSc1ccc(Cl)cc1`: “inactive”. Consider `CN(C)c1ccc(O)c2c1C[C@H]1C[C@H]3[C@H](N(C)C)C(=O)C(C(N)=O)=C(O)[C@@]3(O)C(=O)C1=C2O`, for which the compound was classed as inactive.

For the compound `C=C(C)[C@H]1CC=C(C)C(=O)C1`, the compound was called inactive.

Take `O=C1C(c2[nH]c3ccccc3c2O)=Nc2ccccc21`: the compound was classed as inactive.

Turning to `C=CC[N+](C)(C)CC=C`, the outcome was inactive. Consider `c1ccc(Oc2ccccc2)cc1`, for which the outcome was inactive.
